The test deals with WHIM2 (cells of a triple-negative basal-like breast cancer xenograft). Description: cell viability of combination (% of vehicle); higher = less cytotoxic. The note with it: 1 µM; 72 h; partner dose: 10 nM. Here is the method:
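PDX cells were treated for 72 h with each drug at 1 µM plus afatinib (10 nM; 1 µM for WHIM30). Luciferase viability is expressed as percent of vehicle.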
On to `CCCCCCCCCCCCCCCC[N+](C)(C)C.[Br-]` [Cetrimonium Bromide (CTAB)] + CN(C)C/C=C/C(=O)Nc1cc2c(Nc3ccc(F)c(Cl)c3)ncnc2cc1O[C@H]1CCOC1 [Afatinib], for which the “cell viability of combination” value was 38. On to `CCCCCCCCCCCC[N+](C)(C)CCOc1ccccc1.[Br-]` [Domiphen Bromide] + CN(C)C/C=C/C(=O)Nc1cc2c(Nc3ccc(F)c(Cl)c3)ncnc2cc1O[C@H]1CCOC1 [Afatinib], for which the “cell viability of combination” value is 41.6. For `CCCCCCCCCCCCCCCC[n+]1ccccc1.[Cl-]` [Cetylpyridinium Chloride] + CN(C)C/C=C/C(=O)Nc1cc2c(Nc3ccc(F)c(Cl)c3)ncnc2cc1O[C@H]1CCOC1 [Afatinib] the value was 32.2; for `Cc1cc(C(C#N)c2ccc(Cl)cc2)c(Cl)cc1NC(=O)c1cc(I)cc(I)c1[O-].[Na+]` (stereo not given) [Closantel Sodium] + CN(C)C/C=C/C(=O)Nc1cc2c(Nc3ccc(F)c(Cl)c3)ncnc2cc1O[C@H]1CCOC1 [Afatinib], 49.1; for `Cc1cc(C(C#N)c2ccc(Cl)cc2)c(Cl)cc1NC(=O)c1cc(I)cc(I)c1O` (stereo not given) [Closantel] + CN(C)C/C=C/C(=O)Nc1cc2c(Nc3ccc(F)c(Cl)c3)ncnc2cc1O[C@H]1CCOC1 [Afatinib], 47.

The record behind these values is the supplement of paper PMC6992640.
